The results in this text go back to PubChem BioAssay (Tox21).

“And” between values parts separate entries of the source, which are not always exact repeats. Equal values may be shown once. Results filed as inconclusive are left out. More than one record can exist for a structure, and the calls need not agree. The source made the active and inactive calls. Unless noted, the call rests on the fitted dose curve; in most records, active means well fitted curve in the direction sought with a large enough effect in the repeat runs; inconclusive means weak or mixed curves; inactive means no such curve, though single readings can be large; an effect the other way counts as inactive or inconclusive.

Assay [1] has as its target Progesterone receptor (Homo sapiens) (UniProt P06401). In words: qHTS assay to identify small molecule agonists of the progesterone receptor (PR) signaling pathway (AID 1346784; calls by dose curve; further: nearly all actives have a fitted effect of over 30% in size). The conditions noted are these: PR-UAS-bla HEK293T, beta-lactamase FRET ratio, 16 h; series mostly up to 92.4 µM. The procedure, abridged:
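Agonist qHTS: compounds pinned onto 3,000 PR-UAS-bla HEK 293T cells per well in charcoal-stripped serum medium, 16hr at 37C, then beta-lactamase activity measured by LiveBLAzer FRET fluorescence after 2 hours at room temperature.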
For orientation: Quantitative high-throughput screening tests each substance at several concentrations.

The target is the same in assay [2]. The assay can be described thus: qHTS assay to identify small molecule antagonists of the progesterone receptor (PR) signaling pathway (AID 1346795; active means well fitted inhibition curve with a large enough effect in the signal ratio in the repeat runs, not every such curve was filed as active; the % refers to the signal ratio; further: potency means the concentration at half of the fitted maximal effect). The settings on record: PR-UAS-bla HEK293T, beta-lactamase FRET ratio, 16 h; series mostly up to 92.4 µM. In a few lines:
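Antagonist mode with agonist R5020 at 1 nM final and 16 hr incubation at 37C. Reporter was beta-lactamase driven by UAS in HEK293T (PR-UAS-bla), 2% charcoal-stripped serum; signal from LiveBLAzer FRET substrate, 2 hr at room temperature.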

Assay [3] in a line: qHTS assay to identify small molecule antagonists of the progesterone receptor (PR) signaling pathway - cell viability counter screen (AID 1346798). Further: nearly all actives have a fitted effect of over 50% in size. The settings on record: PR-UAS-bla HEK293T viability, CellTiter-Glo luminescence, 16 h; series mostly up to 92.4 µM. The procedure, abridged: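 Cytotoxicity read as CellTiter-Glo luminescence (30 min, room temperature) in the same wells as the beta-lactamase readout. HEK293T PR-UAS-bla cells in charcoal-stripped 2% FBS received compound and R5020, then 16 h at 37C, 5% CO2.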

Assay [4] can be described thus: qHTS assay to identify small molecule agonists of the progesterone receptor (PR) signaling pathway - cell viability counter screen (AID 1346799; calls by dose curve; further: nearly all actives have a fitted effect of over 45% in size; further: potency means the concentration at half of the fitted maximal effect). The settings on record: PR-UAS-bla HEK293T viability, CellTiter-Glo luminescence, 16 h; series mostly up to 92.4 µM. The procedure, abridged:
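Cytotoxicity measured by CellTiter-Glo luminescence (30 min, RT) in the same wells as the PR beta-lactamase agonist read. Those HEK293T cells had 16 h compound treatment at 37 C in 2% charcoal-stripped FBS medium.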

Assay [5] can be described thus: qHTS assay to identify small molecule antagonists of the TGF-beta/Smad signaling pathway - cell viability counter screen (AID 1346824). Further: nearly all actives have a fitted effect of over 50% in size. The conditions noted are these: SBE-bla HEK293T viability, CellTiter-Glo luminescence; series mostly up to 76.8 µM. In a few lines: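 SBE-bla HEK 293T cells, incubated overnight, then compound plus 0.25 ng/mL TGF-beta1 (stock added) for 5 hr at 37 C. Viability was read in the same wells by CellTiter-Glo luminescence after 30 min at room temperature.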

Assay [6] is described as follows: qHTS assay to identify small molecule agonists of the TGF-beta/Smad signaling pathway - cell viability counter screen (AID 1346829). Further: top concentration of the series differs between compounds; nearly all actives have a fitted effect of over 45% in size. The conditions noted are these: SBE-bla HEK293T viability, CellTiter-Glo luminescence, 5 h; series mostly up to 76.8 µM. In a few lines: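 After overnight seating at 37 C and 5% CO2, reporter cells got compounds for 5 hr and FRET substrate for 2 hr; cell viability then came from CellTiter-Glo luminescence.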

A short description of assay [7]: qHTS assay to identify small molecule agonists of the TGF-beta/Smad signaling pathway (AID 1346859; active means well fitted activation curve with a large enough effect in the signal ratio in the repeat runs, not every such curve was filed as active; the % refers to the signal ratio). The settings on record: SBE-bla HEK293T, TGF-beta/Smad beta-lactamase reporter, 5 h; series mostly up to 76.8 µM. The procedure, abridged:
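Fluorescence (ex 405 nm; em 460 and 530 nm) was read 2 h after LiveBLAzer FRET substrate at RT. The preceding compound treatment of overnight-plated SBE-bla HEK293T cells lasted 5 h at 37 C.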

Assay [8] is described as follows: Human pregnane X receptor (PXR) small molecule agonists, qHTS cell viability counter screen (AID 1346977). Further: nearly all actives have a fitted effect of over 50% in size. The conditions noted are these: PXR-Luc HepG2 viability, CellTiter-Fluor, 24 h; series mostly up to 92.4 µM. The procedure, abridged:
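Same-well viability read: CellTiter-Fluor added after 23 hr compound exposure, fluorescence measured 1 hr later. Cells were PXR-Luc HepG2 seeded at 2,000/well in 5% charcoal-stripped FBS medium, rested 5 hr before dosing at 37 C.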

Assay [9] is described as follows: Caspase-3/7 induction in HepG2 cells by small molecules, qHTS assay (AID 1346978). Further: nearly all actives have a fitted effect of over 15% in size. The conditions noted are these: HepG2 caspase-3/7 activation, Caspase-Glo luminescence, 17 h; series mostly up to 92.4 µM. The procedure, abridged: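 Wild-type HepG2 cells, 2,000/well, settled 5 hr at 37 C and 5% CO2, then compound-treated for 17 hr; caspase-3/7 activity read by luminescent Caspase-Glo 3/7 after 30 min at room temperature.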

Assay [10] is described as follows: Caspase-3/7 induction in CHO-K1 cells by small molecules, qHTS cell viability counter screen (AID 1346979). Further: nearly all actives have a fitted effect of over 35% in size. The conditions noted are these: CellTiter-Fluor fluorescence, 17 h; series mostly up to 92.4 µM. In a few lines:
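Cytotoxicity counter screen: CellTiter-Fluor added to compound-treated wild-type CHO-K1 cells at 16 h (37C, 5% CO2), fluorescence measured 1 h later; same wells as caspase-3/7 measurement.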

Assay [11] in a line: Caspase-3/7 induction in CHO-K1 cells by small molecules, qHTS assay (AID 1346980). Further: nearly all actives have a fitted effect of over 15% in size. The conditions noted are these: CHO-K1 caspase-3/7 induction, Caspase-Glo luminescence, 17 h; series mostly up to 92.4 µM. In a few lines: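 Wild-type CHO-K1 cells exposed to compounds for 17hr at 37 C, 5% CO2. Caspase-3/7 activity then measured by Caspase-Glo 3/7 luminescence after 30min at room temperature.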

Assay [12] is described as follows: Caspase-3/7 induction in HepG2 cells by small molecules, qHTS cell viability counter screen (AID 1346981). Further: nearly all actives have a fitted effect of over 30% in size. Further: potency means the concentration at half of the fitted maximal effect. The settings on record: CellTiter-Fluor fluorescence, 17 h; series mostly up to 92.4 µM. The procedure, abridged: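 Multiplexed with the caspase-3/7 assay: HepG2 cells, 16 hr compound treatment, CellTiter-Fluor viability detection by fluorescence.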
Assay [13] deals with Nuclear receptor subfamily 1 group I member 2 (Homo sapiens) (UniProt O75469). In words: Human pregnane X receptor (PXR) small molecule agonists, qHTS assay (AID 1346982). Further: nearly all actives have a fitted effect of over 35% in size. Further: potency means the concentration at half of the fitted maximal effect. The settings on record: PXR-Luc HepG2, CYP3A4 luciferase reporter, 24 h; series mostly up to 92.4 µM. The procedure, abridged: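 We seeded PXR-Luc HepG2 cells in assay medium containing 5% charcoal-stripped FBS, added compounds 5 hr later, incubated 24 hr, and read luminescence with ONE-Glo reagent.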
Nuclear receptor subfamily 1 group I member 2 (Homo sapiens), sequence (O75469 whole entry, looked up): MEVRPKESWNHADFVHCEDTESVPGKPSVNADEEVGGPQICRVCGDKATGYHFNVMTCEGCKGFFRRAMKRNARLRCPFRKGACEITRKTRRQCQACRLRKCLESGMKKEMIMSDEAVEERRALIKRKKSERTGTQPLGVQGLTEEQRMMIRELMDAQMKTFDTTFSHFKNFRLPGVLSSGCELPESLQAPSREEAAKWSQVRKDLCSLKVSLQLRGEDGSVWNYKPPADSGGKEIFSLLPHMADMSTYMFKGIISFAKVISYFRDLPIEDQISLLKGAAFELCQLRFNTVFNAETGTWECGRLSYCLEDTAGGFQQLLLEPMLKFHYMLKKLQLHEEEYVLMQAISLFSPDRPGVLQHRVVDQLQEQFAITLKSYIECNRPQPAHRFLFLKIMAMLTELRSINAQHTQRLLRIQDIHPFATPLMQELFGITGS

Assay [14] has as its target Cytochrome P450 2D6 (Homo sapiens) (UniProt P10635). In words: Cytochrome P450 Family 2 Subfamily D Member 6 (CYP2D6) small molecule antagonists: luciferase reporter qHTS assay (AID 1671196). Further: nearly all actives have a fitted effect of over 50% in size. Further: potency means the concentration at half of the fitted maximal effect. The settings on record: P450-Glo CYP2D6 enzyme assay, luciferin luminescence, 1 h; series mostly up to 115 µM. The procedure, abridged: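 Luminescence (RLU), read 20 min after detection reagent, indicated CYP2D6 conversion of proluciferin to luciferin during a 1 h NADPH-dependent reaction at room temperature.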
A general note: A reporter such as luciferase makes a cellular process visible.

Assay [15] addresses Cytochrome P450 2C19 (Homo sapiens) (UniProt P33261). In words: Cytochrome P450 Family 2 Subfamily C Member 19 (CYP2C19) small molecule antagonists: luciferase reporter qHTS assay (AID 1671197). Further: nearly all actives have a fitted effect of over 65% in size. Further: potency means the concentration at half of the fitted maximal effect. The conditions noted are these: P450-Glo CYP2C19 enzyme, luciferin luminescence, 1 h; series mostly up to 115 µM. The procedure, abridged: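 Inhibition of CYP2C19 was scored from loss of luminescence in a P450-Glo proluciferin substrate assay, NADPH-started and run 1 h at 37C, with ketoconazole as positive control.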

The target in assay [16] is Thyrotropin-releasing hormone receptor (Homo sapiens) (UniProt P34981). The assay can be described thus: qHTS assay to identify small molecule antagonists of the thyrotropin-releasing hormone receptor (TRHR) signaling pathway (AID 1346877; active means well fitted inhibition curve with a large enough effect in the repeat runs, not every such curve was filed as active). The settings on record: TRHR-HEK293, TRH-induced calcium fluorescence, antagonist mode; series mostly up to 51.3 µM. In a few lines:
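Screening used HEK293 cells engineered with TRHR, with a brief 5 min room-temperature compound exposure preceding addition of TRH to 1 nM. The read-out was kinetic calcium-dye fluorescence, concentration-response from 15 doses in triplicate.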

Assay [17] has the same target. The assay can be described thus: qHTS assay to identify small molecule agonists of the thyrotropin-releasing hormone receptor (TRHR) signaling pathway (AID 1346891; calls by dose curve). The settings on record: TRHR-HEK293 calcium fluorescence, agonist mode; series mostly up to 57.6 µM. The procedure, abridged:
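Agonist-mode intracellular calcium readout: kinetic fluorescence over 3 min at 1 s intervals after compound addition to TRHR-HEK293 cells (18 h seeded, 2 h dye-loaded at 37 C). Fifteen concentrations, triplicates.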

Assay [18] has as its target Nuclear receptor subfamily 1 group I member 2 (Rattus norvegicus) (UniProt Q9R1A7). The assay can be described thus: Rat pregnane X receptor (rPXR) activation by small molecules, qHTS assay (AID 1346983). Further: nearly all actives have a fitted effect of over 20% in size. The conditions noted are these: rPXR luciferase reporter cells, One-Glo luminescence, 24 h; stronger effect = higher value. In a few lines: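 Cell-based rPXR activation assay: rPXR cells, 2,000 per well, rested 5hr at 37 C, then exposed to compounds in DMSO for 24 hr at 37 C. Luciferase activity read by One-Glo luminescence after 30 min at room temperature.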

In assay [19] the target is Nuclear receptor subfamily 1 group I member 2 (Homo sapiens) (UniProt O75469). In words: CYP3A4 induction through human pregnane X receptor (PXR) by small molecules, qHTS assay (AID 1346984). Further: nearly all actives have a fitted effect of over 40% in size. The conditions noted are these: DPX-2 HepG2 PXR, CYP3A4-luciferin luminescence, 24 h; series mostly up to 46.1 µM. The procedure, abridged: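 qHTS, concentration-response format: HepG2 DPX-2 line, PXR/CYP3A4-luc. Exposure 24 h, 37C. Substrate Luciferin-IPA 3uM final, 3 h. Detection One-Glo, 30 min RT.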

Assay [20] shares this target. In words: Human pregnane X receptor (PXR) activation by small molecules, qHTS assay (AID 1346985). Further: nearly all actives have a fitted effect of over 40% in size. The settings on record: DPX-2 HepG2 CYP3A4-luciferase, 24 h; series mostly up to 38.3 µM. The procedure, abridged: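 DPX-2 cells (HepG2 co-transfected with a PXR response element and a CYP3A4-promoter luciferase construct) were seeded at 2,000 per well, rested 5 hr at 37C, then exposed to DMSO-dissolved compounds for 24 hr. Activation was read as luciferase luminescence.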
On the % scale 0 is the no-effect control and ±100 the full control effect.

Cytochrome P450 2C19 (Homo sapiens), sequence (P33261 whole entry, looked up): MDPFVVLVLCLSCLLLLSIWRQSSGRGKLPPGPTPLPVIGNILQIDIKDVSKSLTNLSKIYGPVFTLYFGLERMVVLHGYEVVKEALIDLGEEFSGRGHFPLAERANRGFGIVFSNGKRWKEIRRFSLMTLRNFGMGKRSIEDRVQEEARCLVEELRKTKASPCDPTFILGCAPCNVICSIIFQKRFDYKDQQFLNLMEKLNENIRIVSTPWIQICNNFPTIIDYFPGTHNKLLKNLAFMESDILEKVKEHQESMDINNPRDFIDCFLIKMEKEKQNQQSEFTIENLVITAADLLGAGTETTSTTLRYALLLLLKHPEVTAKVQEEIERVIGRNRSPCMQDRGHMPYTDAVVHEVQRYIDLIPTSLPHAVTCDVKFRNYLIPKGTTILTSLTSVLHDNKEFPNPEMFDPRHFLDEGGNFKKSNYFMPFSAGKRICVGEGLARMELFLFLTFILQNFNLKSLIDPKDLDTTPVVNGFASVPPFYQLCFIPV
Progesterone receptor (Homo sapiens), sequence (P06401 whole entry, looked up): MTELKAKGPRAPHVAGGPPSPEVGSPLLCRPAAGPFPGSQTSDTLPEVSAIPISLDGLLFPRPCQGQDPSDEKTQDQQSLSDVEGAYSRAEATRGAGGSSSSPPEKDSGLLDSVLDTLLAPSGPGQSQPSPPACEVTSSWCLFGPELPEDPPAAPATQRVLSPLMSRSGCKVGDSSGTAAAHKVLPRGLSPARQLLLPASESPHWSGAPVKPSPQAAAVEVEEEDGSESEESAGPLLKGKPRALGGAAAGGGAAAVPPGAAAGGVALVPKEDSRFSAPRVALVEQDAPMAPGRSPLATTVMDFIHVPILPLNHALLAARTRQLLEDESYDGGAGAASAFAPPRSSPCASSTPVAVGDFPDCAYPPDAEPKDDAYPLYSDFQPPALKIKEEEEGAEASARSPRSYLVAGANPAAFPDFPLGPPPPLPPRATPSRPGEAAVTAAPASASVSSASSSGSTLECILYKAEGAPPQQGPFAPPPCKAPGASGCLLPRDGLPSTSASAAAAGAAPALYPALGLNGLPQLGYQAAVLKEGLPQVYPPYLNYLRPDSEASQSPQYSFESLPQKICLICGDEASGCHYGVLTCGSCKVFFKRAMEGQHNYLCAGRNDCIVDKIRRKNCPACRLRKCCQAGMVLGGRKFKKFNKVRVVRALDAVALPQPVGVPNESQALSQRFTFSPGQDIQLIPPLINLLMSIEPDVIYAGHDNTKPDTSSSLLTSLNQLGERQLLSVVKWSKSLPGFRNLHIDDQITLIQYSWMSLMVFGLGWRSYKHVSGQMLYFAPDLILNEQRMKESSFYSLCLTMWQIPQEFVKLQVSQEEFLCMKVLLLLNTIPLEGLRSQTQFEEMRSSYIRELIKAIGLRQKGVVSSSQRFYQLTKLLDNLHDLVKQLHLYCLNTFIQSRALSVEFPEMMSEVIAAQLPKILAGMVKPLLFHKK
Cytochrome P450 2D6 (Homo sapiens), sequence (P10635 whole entry, looked up): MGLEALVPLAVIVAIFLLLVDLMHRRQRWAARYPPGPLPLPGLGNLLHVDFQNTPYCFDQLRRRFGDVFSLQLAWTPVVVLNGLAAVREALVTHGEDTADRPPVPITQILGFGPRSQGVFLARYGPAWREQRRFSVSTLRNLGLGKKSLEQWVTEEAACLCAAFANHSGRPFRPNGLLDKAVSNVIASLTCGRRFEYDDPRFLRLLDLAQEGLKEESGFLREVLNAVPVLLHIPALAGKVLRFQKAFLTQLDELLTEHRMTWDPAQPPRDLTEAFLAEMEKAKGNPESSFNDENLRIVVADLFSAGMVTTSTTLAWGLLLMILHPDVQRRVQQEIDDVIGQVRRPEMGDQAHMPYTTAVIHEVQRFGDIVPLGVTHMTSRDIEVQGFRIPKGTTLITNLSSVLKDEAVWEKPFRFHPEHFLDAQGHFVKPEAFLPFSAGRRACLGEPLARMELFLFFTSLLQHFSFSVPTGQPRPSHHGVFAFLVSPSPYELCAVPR
Thyrotropin-releasing hormone receptor (Homo sapiens), sequence (P34981 whole entry, looked up): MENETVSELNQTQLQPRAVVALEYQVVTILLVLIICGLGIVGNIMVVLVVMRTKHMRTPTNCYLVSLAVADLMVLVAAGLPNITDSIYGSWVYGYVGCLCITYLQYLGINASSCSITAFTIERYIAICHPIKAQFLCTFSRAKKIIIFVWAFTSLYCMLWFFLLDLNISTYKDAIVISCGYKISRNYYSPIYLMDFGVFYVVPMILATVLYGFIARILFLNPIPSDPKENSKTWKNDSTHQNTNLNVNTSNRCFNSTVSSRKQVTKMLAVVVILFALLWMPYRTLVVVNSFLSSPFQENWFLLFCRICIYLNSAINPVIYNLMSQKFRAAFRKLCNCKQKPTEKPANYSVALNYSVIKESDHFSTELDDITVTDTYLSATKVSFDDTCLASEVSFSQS
Nuclear receptor subfamily 1 group I member 2 (Rattus norvegicus), sequence (Q9R1A7 whole entry, looked up): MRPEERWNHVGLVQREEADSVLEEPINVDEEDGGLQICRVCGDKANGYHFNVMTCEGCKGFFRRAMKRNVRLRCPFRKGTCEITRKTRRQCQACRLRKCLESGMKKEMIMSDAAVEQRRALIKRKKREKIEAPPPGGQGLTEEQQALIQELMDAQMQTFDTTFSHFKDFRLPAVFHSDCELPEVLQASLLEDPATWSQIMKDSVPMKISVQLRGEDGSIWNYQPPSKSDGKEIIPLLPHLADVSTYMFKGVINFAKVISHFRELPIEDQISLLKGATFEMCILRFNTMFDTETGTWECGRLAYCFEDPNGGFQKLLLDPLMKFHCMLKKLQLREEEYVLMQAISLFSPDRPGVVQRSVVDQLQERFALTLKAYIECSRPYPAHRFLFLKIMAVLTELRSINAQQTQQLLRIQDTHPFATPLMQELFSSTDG

In the case of `O=C(O)Cc1c[nH]c2ccccc12`, the Potency result in [1], in [2], in assay [3], in [4], in [5] and in assay [6] was “inactive” throughout. The Potency result in assay [7], in assay [8], in [9], in assay [10], in [11] and in [12] was “inactive” each time. In addition, the Potency entry in assay [13] and in assay [14] was “inactive” in each case. The Potency in assay [15] is 17.8 µM (active) and inactive.
As to `CCCOC(=O)NCCCN(C)C`, the Potency result in [3], in assay [4], in assay [5], in assay [6], in [7] and in [8] was “inactive” each time. Besides, the Potency entry in assay [9], in [10], in assay [11], in assay [12] and in assay [13] was “inactive” throughout. Besides, the Potency entry in [14] is “inactive and 35.6 µM (active)”; in assay [15], 35.6 µM (active) and inactive.
As for `O=c1c(O)c(-c2ccc(O)c(O)c2)oc2cc(O)cc(O)c12`, the Potency entry in [1], in assay [3], in [4], in assay [5], in [7] and in assay [16] was “inactive” in each case. Moreover, the Potency result in [8], in assay [9], in assay [11], in assay [19] and in assay [15] was “inactive” in each case. Besides, the Potency in [2] was 15.4 µM (active) and 16.8 µM (active); in assay [12], 48.6 µM (active) and 54.5 µM (active); in assay [13], 48.6 µM (active) and 69.1 µM (active); in assay [14], 63.4 µM (active) and inactive. Moreover, the outcome in assay [17] and in [20] was inactive. The max activation in assay [18] was -3.01% (inactive).
Turning to `CC1=CC(=O)CC(C)(C)C1`, the Potency result in assay [1], in [2], in [5], in [6], in [7] and in assay [16] was “inactive” in each case. Besides, the Potency entry in assay [8], in assay [9], in assay [10], in [11], in [12] and in assay [14] was “inactive” throughout. Further, the Potency in assay [4] was 19.9 µM (active); in assay [13], 62.9 µM (active) and inactive. Also, the result in [17] was inactive.
`Oc1ccc(Cc2ccccc2O)cc1`: the Potency result in assay [1], in assay [4], in assay [5], in assay [6], in assay [7] and in [16] was “inactive” throughout. Besides, the Potency entry in assay [8], in assay [9], in assay [11], in assay [12] and in assay [14] was “inactive” throughout. The Potency in assay [2] is 43.8 µM (active) and 48.6 µM (active); in assay [13], 61.9 µM (active). For the same molecule, the outcome in [17] was inactive.
Turning to `Cc1ccccc1Cl`, the Potency result in assay [3], in assay [4], in assay [5], in assay [6], in assay [7] and in assay [8] was “inactive” each time. Further, the Potency result in assay [9], in assay [10], in assay [11], in assay [12], in assay [13] and in assay [14] was “inactive” each time.
